The campaign covered roughly 360,000 compounds. About 11,000 (3.1%) were called active. Not shown: some 2% with an inconclusive outcome. No stated cut-off is given here; in the data, active means fluorescence intensity above about 16000; inconclusive means no clear call, values can overlap the other calls; inactive means below that. Shown is part of a subset that was picked to be rich in actives.

A short description of this experiment: counter-screen for toxin protease inhibitors: compound fluorescence, primary screen, artefact control for toxin protease inhibitor project, biochemical, multiplex microsphere, HTS (AID 624483). The conditions noted are these: compound autofluorescence counterscreen, microsphere flow cytometry; hits give high values.
Consider `CCN(CC)CCNc1nc(-c2ccc(OC(F)F)cc2)c(C)s1`, for which the fluorescence intensity was 4700 (inactive).
Then `CCc1ccnc(NS(=O)(=O)c2ccc3c(c2)OCCO3)c1`, with 6030 (inactive); and `CCCNC(=O)C1(C)CCN(Cc2ccc(Cl)c(Cl)c2)C1` (stereo unspecified), with 4070 (inactive).
Then `Cc1nc2c(OCC(=O)C(C)(C)C)cccn2c1N(C)Cc1cccs1`, with 2880 (inactive); and `COCCCNC(=O)c1cccc2c(-c3ccc(O)c(OC)c3)coc12`, with 3660 (inactive).
Take `CN(C)C(=O)CSc1n[nH]c(-c2ccco2)n1`: the fluorescence intensity was 2630 (inactive).
With `COc1ccc(C)cc1NC(=O)c1ccc(-c2ccc(C(C)=O)cc2)o1`, the fluorescence intensity was 3980 (inactive).
Next, `CCCCc1nnc(NC(=O)CSc2nc(C)cc(=O)[nH]2)s1`: 22200 (active); `CC(=O)NC(c1cccc(F)c1)c1nc(-c2cccc(F)c2)cs1` (stereo unspecified): 2910 (inactive); `CCOc1ccc(S(=O)(=O)Nc2nccs2)cc1`: 4450 (inactive).
Next, `CC12CCC(C(=O)N(CCC#N)CCC#N)(CC1=O)C2(C)C` (stereo unspecified): 20400 (active); `Cc1cc(C)cc(OCC(=O)Nc2ccc(S(=O)(=O)Nc3ccccn3)cc2)c1`: 2260 (inactive); `CCOC(=O)c1cccc(NC(=O)CCc2c(C)nc3ncnn3c2C)c1`: 17600 (active).
`COc1cccc(C(=O)NNC(=O)/C=C/c2ccccc2)c1`: the fluorescence intensity is 6790 (inactive).
As to `COc1ccccc1CNC(=O)c1cc(-c2cc(F)ccc2OC)n[nH]1`, the fluorescence intensity is 3700 (inactive).
Then `COc1ccc(N2CCN(CCNC(=O)c3nnc(Cc4c(F)cccc4Cl)o3)CC2)cc1`, with 24000 (active).
Then `Cc1nc2ccc(S(=O)(=O)NCC(=O)NCCN3CCCCC3C)cc2s1` (stereo unspecified), with 3450 (inactive).
Then `CCOC(=O)c1ccc(N2C(=O)CC(N3CCN(C(=O)c4ccccc4)CC3)C2=O)cc1` (stereo unspecified), with 2610 (inactive); and `COCCCNC(=O)c1ccc(-c2c(C)noc2C)c2ccoc12`, with 3520 (inactive).
As to `Cc1ccn2c(=O)nc(SCC(=O)NCc3ccc4c(c3)OCO4)nc2c1`, the fluorescence intensity is 5730 (inactive).
With `Cc1ccc2nc(-c3ccc(SCC(=O)Nc4cc(C)on4)nc3)[nH]c2c1`, the fluorescence intensity is 2760 (inactive).
Then `CN1C[C@@H](CO)O[C@@H](n2cnc3c(N4CCN(CCO)CC4)ncnc32)C1`, with 3470 (inactive); and `CCOC(=O)C(C)Sc1nc2ccccc2c(=O)n1CC1CCCCC1` (stereo unspecified), with 19900 (active).
Then `Cc1nccn1-c1ccc(NC(=O)[C@H]2O[C@@H](n3ccc(=O)[nH]c3=O)[C@H](O)[C@@H]2O)cc1`, with 5140 (inactive).
Next, `CC(Oc1ccc2c(-c3ccccc3)cc(=O)oc2c1)C(=O)NC(Cc1c[nH]c2ccccc12)C(=O)O` (stereo unspecified): 3610 (inactive); `CSc1nc(-c2ccco2)nn1C(=O)CCc1ccccc1`: 22700 (active); `Cc1ccc(-c2nc(COC(=O)c3c(C)noc3C)cs2)cc1`: 9900 (inactive).
`Cc1ccc(NC(=O)NC(=O)c2ccccc2)cc1F`: the fluorescence intensity is 4110 (inactive).
For the molecule `CCOc1cc2[nH]c(=S)n(CCCN3CCCC3=O)c(=O)c2cc1OCC`, the fluorescence intensity is 5800 (inactive).
`CC1Cc2ccccc2N1C(=O)Cn1cnc2ccccc2c1=O` (stereo unspecified): the fluorescence intensity was 3200 (inactive).
Consider `Cc1cc(=O)oc2cc(NC(=O)C(C)Oc3ccccc3)ccc12` (stereo unspecified), for which the fluorescence intensity is 5330 (inactive).
Next, `OCCNc1nc(Nc2ccc(Cl)c(Cl)c2)nc2ccccc12`: 3890 (inactive).
Turning to `CCNC(=O)C1(C)CCCN(Cc2noc(-c3ccccc3OC)n2)C1` (stereo unspecified), the fluorescence intensity was 3700 (inactive).
Next, `COC(=O)c1ccccc1NC(=O)C1CC(=O)N(c2ccc(OC)cc2)C1` (stereo unspecified): 3990 (inactive).
In the case of `Cc1ccc(S(=O)(=O)N2CCN(C(=O)CN3C(=O)NC(C)(c4ccc(Cl)cc4)C3=O)CC2)c(C)c1` (stereo unspecified), the fluorescence intensity was 3900 (inactive).
With `O=C(OCc1nc2ccccc2[nH]1)C1CCCCC1`, the fluorescence intensity was 2190 (inactive).
Then `CS(=O)(=O)Nc1cccc(C2=NN(S(=O)(=O)c3ccccc3)C(c3cccs3)C2)c1` (stereo unspecified), with 8170 (inactive); and `O=C(/C=C/[C@H]1O[C@@H](n2ccc(=O)[nH]c2=O)[C@H](O)[C@@H]1O)NCc1ccccn1`, with 4540 (inactive).
Consider `Cc1ccc(N2C(=O)C3C(c4ccccc4)(C2=O)C3(c2ccccc2)c2ccccc2)cc1` (stereo unspecified), for which the fluorescence intensity was 22200 (active).
With `COc1cccc(-c2cnc3c(NC(C)=O)cc(-c4cc(F)ccc4OC)cn23)c1`, the fluorescence intensity was 2980 (inactive).
For the molecule `N#Cc1c(N)nc2c(c1N)CC(C(F)(F)F)O2` (stereo unspecified), the fluorescence intensity was 4380 (inactive).
On to `COc1ccc(CC(N)c2csc(NC(=O)NC(c3ccccc3)c3ccccc3)n2)cc1` (stereo unspecified), for which the fluorescence intensity was 3610 (inactive).
Next, `O=C(NCCC(=O)N1O[C@@H]2C=C[C@H]1C2)OCC1c2ccccc2-c2ccccc21`: 3360 (inactive).
Next, `CCN(CC(=O)NCCc1ccccc1)S(=O)(=O)c1ccccc1`: 5110 (inactive); `N#CCCN(C(=O)Nc1ccc(Cl)c(Cl)c1)C1CCCCC1`: 2920 (inactive).
Then `COc1ccc(/C=N/Nc2nc3ccccc3c(=O)[nH]2)cc1`, with 19400 (active); and `COc1ccc(-n2ncc3c(N4CCCc5ccccc54)ncnc32)cc1`, with 11300 (inactive); and `COCCNC(=O)C1CCCN(Cc2ccccc2Cl)CC1` (stereo unspecified), with 3660 (inactive).
Regarding `CC(c1ccccn1)N(C)C(=O)c1ccc2nc(Cc3cccc(Cl)c3)oc2c1` (stereo unspecified), the fluorescence intensity was 5500 (inactive).
Then `CCOC(=O)C1=CCC(c2ccc(F)cc2)N(S(=O)(=O)c2ccc(C)cc2)C1` (stereo unspecified), with 6000 (inactive); and `Cc1cccc(NC(=O)CSc2nnc(CCCCCNC(=O)OC(C)(C)C)o2)c1C`, with 20100 (active).
Then `COC(=O)c1ccc(COC(=O)c2c(C)nn(Cc3ccccc3Cl)c2Cl)o1`, with 10900 (inactive); and `CCOc1cccc(OCCCOc2cccc3cccnc23)c1`, with 2100 (inactive).
In the case of `CN(C)CCNC(=O)Nc1cccc(Cl)c1Cl`, the fluorescence intensity is 2400 (inactive).
Take `COC(=O)Cc1ccc(OC2(C)CCN(Cc3ccc4c(c3)OCCO4)C2)cc1` (stereo unspecified): the fluorescence intensity is 2970 (inactive).
Then `O=C(NCc1cccc(C(F)(F)F)c1)c1ccc2sc(COCCO)nc2c1`, with 3760 (inactive); and `CC1(C(=O)NS(=O)(=O)c2cccc(OC(F)F)c2)CCN1C(=O)COc1ccc(Cl)cc1` (stereo unspecified), with 2870 (inactive).
Then `CC1C/C(=N/NC(=O)c2cccs2)CC(C)(C)C1` (stereo unspecified), with 23000 (active); and `COc1cccc(N(CC(=O)NC2CCCC2)C(=O)CCCC(=O)Nc2ccccn2)c1`, with 6270 (inactive); and `COCCn1c(CN2CCC(Cc3ccccc3)CC2)nc2c1c(=O)n(C)c(=O)n2C`, with 2950 (inactive).
Next, `O=C(NC1CCCC1)C(c1ccco1)N(C(=O)c1csnn1)c1ccccc1` (stereo unspecified): 3410 (inactive).
On to `CC(=O)c1nn(-c2ccccc2)c(=Nc2ccccc2)cc1C`, for which the fluorescence intensity is 4100 (inactive).
With `C=CCn1c(C)cc(C2=NNC(=NCC)SC2)c1C`, the fluorescence intensity is 2100 (inactive).
Then `COc1ccc2c(CC(=O)NNC(=O)c3ccccc3F)coc2c1`, with 2950 (inactive).
Then `CC1Cc2ccccc2N1C(=O)CSc1nc2ccccc2o1` (stereo unspecified), with 16300 (active); and `COc1ccccc1C1=CC(=O)CCC1`, with 3790 (inactive); and `Cc1ccc(N)cc1-n1c(C)ccc1C`, with 9500 (inactive).
Then `CC(=O)NS(=O)(=O)c1ccc(N/C(N)=N/c2nc(C)cc(C)n2)cc1`, with 3910 (inactive).
Take `Cc1ccc(CNC(=O)CSc2nnc3c(n2)[nH]c2ccc(F)cc23)cc1`: the fluorescence intensity is 5580 (inactive).
Regarding `COc1cccc(C(=O)NC(=O)Nc2nc(C)cc(C(F)(F)F)n2)c1`, the fluorescence intensity is 4900 (inactive).
With `CC(C)NC(=O)CSc1ccccc1C(=O)NCc1ccc2c(c1)OCO2`, the fluorescence intensity was 2170 (inactive).
Then `COc1ccc(N2CC(C)Cn3c2nc2c3c(=O)n(Cc3ccccc3F)c(=O)n2C)c(OC)c1` (stereo unspecified), with 5760 (inactive); and `O=C(O)CSc1nnc(-c2ccc3c(c2)OCO3)n1-c1ccccc1`, with 2040 (inactive); and `COC(=O)c1ccc(S(=O)(=O)N(CCO)Cc2ccccc2)n1C`, with 5690 (inactive).
Then `O=C(Nc1ccc(Cl)cc1)c1cc2nc(C3CC3)cc(C(F)(F)F)n2n1`, with 11300 (inactive); and `Cc1ccc2nc(-c3ccc(NC(=O)c4cccnc4)cc3)oc2c1`, with 4480 (inactive).
Then `COc1cccc(CN2C(=O)CCC2(C)C(=O)NC2CCCCCC2)c1` (stereo unspecified), with 21300 (active); and `CC(=O)Oc1ccc(Cn2c(C)c(C(=O)NCc3ccc(C#N)cc3)sc2=O)cc1`, with 5590 (inactive).
Consider `CCCCN(C=O)c1c(CC)nc2c(OCc3ccccc3C(=O)OC)cccn12`, for which the fluorescence intensity was 4040 (inactive).
With `CN(C)CCNC(=O)c1ccc(-c2cn3c(-c4ccc(Oc5ccccc5)cc4)cnc3cn2)cc1`, the fluorescence intensity is 4030 (inactive).
Take `O=c1cc(C(F)(F)F)[nH]c(=O)n1C1CCCCC1`: the fluorescence intensity is 24200 (active).
Then `N#Cc1ccc(C(c2ccc(C#N)cc2)n2cncn2)cc1`, with 5930 (inactive); and `COc1ccc(/C(O)=C2/C(=O)C(=O)N(CCCN(C)C)C2c2ccccc2)cc1OC` (stereo unspecified), with 21200 (active).
For the molecule `CCOC(=O)[C@H]1Nc2ccc(Cl)cc2[C@@H]2[C@H]1C1CC(c3ccccc31)N2C(=O)OCc1ccccc1` (stereo partly specified), the fluorescence intensity is 4370 (inactive).
Next, `Cn1c(SCc2ccc(F)cc2)nnc1-c1ccncc1`: 4260 (inactive); `COc1ccc2c(c1)CCc1c(C(=O)Nc3c(C)n(C)n(-c4ccccc4)c3=O)noc1-2`: 21100 (active).
For the molecule `CSc1ccccc1C(=O)Nc1cccc(C(C)=O)c1`, the fluorescence intensity was 26700 (active).
Then `Cc1ccccc1S(=O)(=O)NC(=O)C1(C)CCN1C(=O)C1(c2ccccc2)CCCC1` (stereo unspecified), with 2830 (inactive).
With `Cc1ccccc1C(OCCN(C)C)C1CCCCC1` (stereo unspecified), the fluorescence intensity is 2370 (inactive).
Then `C#Cc1cc(N2CCN(C(=O)c3ccoc3)CC2)n2nc(-c3cccc(Cl)c3)cc2n1`, with 4220 (inactive); and `CC1(C(=O)NS(=O)(=O)c2ccc3ccccc3c2)CCN1C(=O)C1(c2ccc(Cl)cc2)CCC1` (stereo unspecified), with 3400 (inactive).
Take `COc1ccccc1N1CCN(C(=O)c2cc(-c3ccc(Cl)c(Cl)c3)on2)CC1`: the fluorescence intensity is 16600 (active).
As for `COc1ccc(Cl)cc1S(=O)(=O)Nc1cccc(C(=O)O)c1`, the fluorescence intensity is 22100 (active).
Then `CSCCC(NS(=O)(=O)c1ccc2c(c1)oc(=O)n2C)C(=O)NCc1ccccc1` (stereo unspecified), with 4490 (inactive); and `O=C(c1noc2c1CCCC2)N1CCc2ccccc2C1`, with 3010 (inactive); and `CCc1ccccc1NC(=O)CSc1nnc(-c2ccncc2)o1`, with 4930 (inactive).

(Values after PubChem BioAssay AID624483 (NMMLSC, 2012).)
